Laboratory results from the supplement of paper PMC12024424.
Structures can show the parent of a compound that is named as a salt.

Columns and labels:
[1] = test system: Staphylococcus aureus Sa2 (MRSA, cystic fibrosis isolate); test: growth reduction vs untreated control (OD550); higher = stronger antibacterial activity; conditions: 0.1 mM; 24 h
Protocol: (§1)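 Single-dose screen of the MedChem Express Drug Repurposing Library (0.1 mM, 1% DMSO) against planktonic MRSA S. aureus Sa2 (CF isolate) in TSB in 96-well plates, 37 °C aerobic, 24 h. Assays were run in triplicate and repeated twice.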

[2] = test system: Staphylococcus aureus Sa2 (MRSA, cystic fibrosis isolate); test: growth reduction vs untreated control (viable cell count); higher = stronger antibacterial activity; extreme values may be limits of the assay; conditions: 0.1 mM; 24 h
Protocol: as §1

SMILES	growth reduction [1] [%]	growth reduction [2] [%]
C[C@H](CCC(=O)O)[C@H]1CC[C@H]2[C@@H]3[C@H](O)C[C@@H]4C[C@H](O)CC[C@]4(C)[C@H]3CC[C@]12C [Chenodeoxycholic Acid]	99	99
Cc1ccc([C@@H]2O[C@H](CO)[C@@H](O)[C@H](O)[C@H]2O)cc1Cc1ccc(-c2ccc(F)cc2)s1 [Canagliflozin]	100	100
Oc1c(Br)cc(Br)c2cccnc12 [Broxyquinoline]	100	100
Cc1ccc(NC(=O)c2ccc(CN3CCN(C)CC3)cc2)cc1Nc1nc(-c2cccnc2)cs1 [Masitinib (mesylate)]	100	100
CC1(C)CCC(C)(C)c2cc(Cn3cccn3)c(/C=C/c3ccc(C(=O)O)cc3)cc21 [Palovarotene]	100	100
C=C1C[C@H]2[C@@H]3CCC4=CC(=O)CC[C@@H]4[C@H]3CC[C@]2(C)[C@@]1(OC(C)=O)C(C)=O [Nestoron]	93.2	98
Cc1ncc(NC(=O)c2ccc(CN3CCN(C)CC3)c(C(F)(F)F)c2)cc1Nc1nccc(-c2cccnc2)n1 [Flumatinib]	100	100
CNCc1ccc(C)c(NC(=O)c2ccc(Nc3nc(-c4ccccc4)c4ccccc4n3)cc2)c1	100	100
CCCCc1nc(-c2ccc(OCCCN(CC)CC)cc2)cn1-c1ccc(Oc2ccc(Cl)cc2)cc1 [Azeliragon]	100	100
Cn1cnc([N+](=O)[O-])c1C[N+](C)(C)C/C=C/C(=O)Nc1cc2c(Nc3ccc(Cl)c(Br)c3)ncnc2cn1 [Tarloxotinib (bromide)]	99.6	100
CCN(C/C=C\c1ccc(C2CCCCC2)c(Cl)c1)C1CCCCC1	100	99
C=CC(=O)Nc1cccc(Oc2nc(Nc3ccc(N4CCN(C)CC4)c(F)c3)nc3[nH]ccc23)c1 [Avitinib (maleate)]	100	99
Nc1ncccc1-c1nc2ccc(-c3ccccc3)nc2n1-c1ccc(C2(N)CCC2)cc1 [Miransertib]	97.6	95
COC(=O)/C=C/C(=O)OCCN1C(=O)CCC1=O [Diroximel fumarate]	100	
